Test results from PubChem BioAssay (NCI).
Where “and” joins values, the source holds several entries; their conditions need not be identical. Equal values may be shown once. About 79,000 compounds went through this panel and 15% of them were active in at least one assay; those are over-represented in the sample as a whole. Some structures have more than one record in an assay (separate samples or runs), and their calls can disagree. Calls of active or inactive are those of the source. Rule as the data show it: active = growth inhibition above about 70%; inactive = the rest.

What was measured:
[1] = NCI Yeast Anticancer Drug Screen. Data for the rad50 strain (AID 155);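 also: 0% = growth of vehicle-only cultures of the same strain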; conditions: S. cerevisiae rad50 strain growth inhibition, stronger effect = higher value
How it was run: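 A DNA repair-deficient yeast mutant serves as the test organism; compound-induced growth inhibition is calculated against vehicle-treated cells.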

[2] = NCI Yeast Anticancer Drug Screen. Data for the mec2-1 strain (AID 157); conditions: S. cerevisiae mec2-1 strain, stronger effect = higher value
How it was run: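 Cells of the genetically defined mec2-1 yeast strain are incubated with test compound. Inhibition of growth is calculated against vehicle-treated controls.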

[3] = NCI Yeast Anticancer Drug Screen. Data for the sgs1 mgt1 strain (AID 161);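 also: 0% = growth of cultures given vehicle only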; conditions: S. cerevisiae sgs1 mgt1 strain, stronger effect = higher value
How it was run: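 Read-out: growth inhibition vs vehicle controls. Cells: mutant yeast strain deficient in DNA damage repair.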

[4] = NCI Yeast Anticancer Drug Screen. Data for the cln2 rad14 strain (AID 165);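 also: 0% = growth equal to vehicle treated cultures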; conditions: S. cerevisiae cln2 rad14 strain, stronger effect = higher value
How it was run: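 The screen exposed genetically defined yeast (cln2 rad14) to test compounds and scored growth inhibition relative to vehicle-treated controls.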

[5] = NCI Yeast Anticancer Drug Screen. Data for the bub3 strain (AID 167); conditions: S. cerevisiae bub3 mutant strain, stronger effect = higher value
How it was run: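 Inhibition values come from growth of compound-treated mutant yeast normalised to vehicle-treated controls.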

[6] = NCI Yeast Anticancer Drug Screen. Data for the mlh1 rad18 strain (AID 175); conditions: S. cerevisiae mlh1 rad18 strain growth inhibition, stronger effect = higher value
How it was run: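 Compound-treated yeast growth, normalised to vehicle controls. Strain bears defined DNA repair mutations.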

[7] = at 5.0 µM (retest, dose inferred, filed as 0.5)
[8] = at 50.0 µM (retest, dose inferred, filed as 5.0)

| Structure (SMILES) | growth inhibition [1, 7] | growth inhibition [1, 8] | growth inhibition ([1]; at 50.0 µM) | growth inhibition [2, 7] | growth inhibition [2, 8] | growth inhibition ([2]; at 50.0 µM) | growth inhibition [3, 7] | growth inhibition [3, 8] | growth inhibition ([3]; at 50.0 µM) | growth inhibition [4, 7] | growth inhibition [4, 8] | growth inhibition ([4]; at 50.0 µM) | growth inhibition [5, 7] | growth inhibition [5, 8] | growth inhibition ([5]; at 50.0 µM) | growth inhibition [6, 7] | growth inhibition [6, 8] | growth inhibition ([6]; at 50.0 µM) |
| --- | --- | --- | --- | --- | --- | --- | --- | --- | --- | --- | --- | --- | --- | --- | --- | --- | --- | --- |
| C=C(C)C1(CCCC)C(=O)NC(=S)NC1=O | 0% (inactive) | 60% (inactive) | 29.9% (inactive) | -18% (inactive) | 49% (inactive) | 11.8% (inactive) | -14% (inactive) | 61% (inactive) | 34.8% (inactive) | -18% (inactive) | 51% (inactive) | -28.1% (inactive) | -7% (inactive) | 45% (inactive) | 39% (inactive) | -2% (inactive) | 85% (active) | 40% (inactive) |
| O=[N+]([O-])c1cccc(N=Cc2ccc(N(CCCl)CCCl)cc2)c1 | 4% (inactive) | 53% (inactive) | 66% (inactive) | 2% (inactive) | 64% (inactive) | 21.9% (inactive) | 3% (inactive) | 63% (inactive) | 44.4% (inactive) | 2% (inactive) | 54% (inactive) | 26.1% (inactive) | 3% (inactive) | 74% (active) | 8% (inactive) | 7% (inactive) | 74% (active) | 60% (inactive) |
| S=P(Nc1ccccc1)(Nc1ccccc1)Oc1ccccc1 | 2% (inactive) | 98% (active) | 99% (active) | -4% (inactive) | 98% (active) | 99% (active) | -4% (inactive) | 98% (active) | 99.2% (active) | -4% (inactive) | 97% (active) | 98.7% (active) | 9% (inactive) | 97% (active) | 98.7% (active) | 7% (inactive) | 97% (active) | 97.5% (active) |
| O=[N+]([O-])c1csc([N+](=O)[O-])c1 | 99% (active) | 99% (active) | 99.3% (active) | 97% (active) | 99% (active) | 99.7% (active) | 95% (active) | 99% (active) | 99.5% (active) | 75% (active) | 99% (active) | 98.8% (active) | 89% (active) | 99% (active) | 99.2% (active) | 99% (active) | 99% (active) | 99.3% (active) |
| Oc1c(Cl)cc(Cl)cc1Cl | -1% (inactive) | 94% (active) | 86.5% (active) | -6% (inactive) | 67% (inactive) | 78% (active) | -1% (inactive) | 64% (inactive) | 94.8% (active) | -8% (inactive) | 55% (inactive) | 54.9% (inactive) | -13% (inactive) | 90% (active) | 78.5% (active) | -5% (inactive) | 94% (active) | 95.8% (active) |
| CCN(CC)C(=S)S | 66% (inactive) | 99% (active) | 48.6% (inactive) and 99.3% (active) | 66% (inactive) | 99% (active) | 28% (inactive) and 99.5% (active) | 58% (inactive) | 99% (active) | 34.9% (inactive) and 99.5% (active) | 8% (inactive) | 99% (active) | 21.3% (inactive) and 98.8% (active) | 65% (inactive) | 99% (active) | 8.05% (inactive) and 99.5% (active) | 75% (active) | 99% (active) | 26.8% (inactive) and 99.5% (active) |
| COC1OC(COC(C)=O)C(OC(C)=O)C(OC(C)=O)[CH]1[Hg][I] (stereo unspecified) | 99% (active) | 99% (active) | 99.2% (active) | 99% (active) | 99% (active) | 99.6% (active) | 100% (active) | 100% (active) | 99.6% (active) | 99% (active) | 99% (active) | 98.9% (active) | 99% (active) | 99% (active) | 99.3% (active) | 99% (active) | 99% (active) | 99.2% (active) |
| Nc1ccc2cc(Br)ccc2c1 | -11% (inactive) | 26% (inactive) | 75.5% (active) | -2% (inactive) | 10% (inactive) | 30.6% (inactive) | -10% (inactive) | 11% (inactive) | 46.6% (inactive) | -31% (inactive) | -9% (inactive) | 31.1% (inactive) | -8% (inactive) | 14% (inactive) | 45.9% (inactive) | -16% (inactive) | 20% (inactive) | 57.4% (inactive) |
| Oc1c(Cl)c(Cl)c(Cl)c(Cl)c1Cl (tested in a mixture with another compound) | 56% (inactive) and 41% (inactive) and 27% (inactive) | 99% (active) | 99.2% (active) and 99% (active) and 98.8% (active) | 28% (inactive) and 24% (inactive) and -7% (inactive) | 99% (active) and 100% (active) | 99.4% (active) and 99.2% (active) and 99.7% (active) | 58% (inactive) and 44% (inactive) and 23% (inactive) | 99% (active) | 99.4% (active) and 99.3% (active) and 99.2% (active) | 42% (inactive) and 28% (inactive) and 16% (inactive) | 99% (active) and 98% (active) | 97.2% (active) and 99.2% (active) and 98.5% (active) | 30% (inactive) and 29% (inactive) and 1% (inactive) | 99% (active) | 99.5% (active) and 99.3% (active) | 56% (inactive) and 46% (inactive) and 23% (inactive) | 99% (active) | 99.2% (active) and 99% (active) |
| O=c1c[n+](-c2ccc[nH+]c2)[nH]o1.[Cl][Hg][Cl] | 99% (active) | 99% (active) | 99.3% (active) | 100% (active) | 100% (active) | 99.5% (active) | 100% (active) | 100% (active) | 99.5% (active) | 99% (active) | 99% (active) | 99.3% (active) | 99% (active) | 99% (active) | 99.4% (active) | 99% (active) | 99% (active) | 99.2% (active) |
| Nc1c(Br)cc(Br)c2c1C(=O)c1ccccc1C2=O | 5% (inactive) | -1% (inactive) | -10.6% (inactive) | 2% (inactive) | 0% (inactive) | -9.45% (inactive) | 3% (inactive) | 0% (inactive) | 11.6% (inactive) | 0% (inactive) | 3% (inactive) | 41.9% (inactive) | 1% (inactive) | 4% (inactive) | 7.65% (inactive) | 9% (inactive) | -1% (inactive) | 4.5% (inactive) |
| CC(Cc1ccccc1)N(C)Cc1ccc(-c2ccc(Cl)cc2)o1 (stereo unspecified) | 56% (inactive) | 100% (active) | 99% (active) | 11% (inactive) | 100% (active) | 99.7% (active) | 49% (inactive) | 100% (active) | 33.9% (inactive) | 38% (inactive) | 100% (active) | 99.3% (active) | 42% (inactive) | 100% (active) | 99.2% (active) | 41% (inactive) | 100% (active) | 99.5% (active) |
| O=C1C(=O)c2ccccc2-c2ccccc21.O=C1C(=O)c2ccccc2-c2ccccc21.[Hg] | 100% (active) | 96% (active) | 12.2% (inactive) | 100% (active) | 97% (active) | -7.3% (inactive) | 100% (active) | 96% (active) | -6.8% (inactive) | 100% (active) | 97% (active) | 29.8% (inactive) | 100% (active) | 96% (active) | -13.8% (inactive) | 98% (active) | 93% (active) | 12.3% (inactive) |
| Cc1ccc(S)cc1.[Pb] | 0% (inactive) | 30% (inactive) | 20.1% (inactive) | 2% (inactive) | 6% (inactive) | 43.1% (inactive) | 3% (inactive) | 28% (inactive) | 44.5% (inactive) | 5% (inactive) | 2% (inactive) | -1.55% (inactive) | 3% (inactive) | 50% (inactive) | 95.9% (active) | 0% (inactive) | 13% (inactive) | 83.8% (active) |
| CCC[CH2][Sn]1([CH2]CCC)[O]C(=O)C(C(C)C)N=Cc2ccccc2[O]1 (stereo unspecified) | 15% (inactive) | 15% (inactive) | 89.8% (active) | 17% (inactive) | 17% (inactive) | 93% (active) | 12% (inactive) | 12% (inactive) | 90.8% (active) | 7% (inactive) | 7% (inactive) | 91.6% (active) | -4% (inactive) | -4% (inactive) | 90.8% (active) | -2% (inactive) | -2% (inactive) | 88.5% (active) |
| CCCCCCCCCCCC(=O)[O][Hg][c]1ccccc1 | 99% (active) | 99% (active) | 99.4% (active) | 100% (active) | 100% (active) | 99.7% (active) | 100% (active) | 99% (active) | 99.7% (active) | 99% (active) | 99% (active) | 99.4% (active) | 99% (active) | 99% (active) | 99.5% (active) | 99% (active) | 99% (active) | 99.7% (active) |
| [CH3][Sn]([Br])([Br])[CH2]CCCBr | 22% (inactive) | 95% (active) | 89.7% (active) | 10% (inactive) | 94% (active) | 93.4% (active) | 23% (inactive) | 97% (active) | 73.2% (active) | 7% (inactive) | 93% (active) | 86.1% (active) | 13% (inactive) | 93% (active) | 90.7% (active) | 27% (inactive) | 86% (active) | 85.1% (active) |
